NPC1 promoter act: activates the NPC1 promoter; Potency, µM (series often up to 9.22 µM), for the others: top-dose activation, most hits filed as activators; Huh7 NPC1 promoter luciferase reporter, 24 h; 320,000 tested, 2.4% active; further: % of control where 0% means no effect; nearly all actives have a fitted effect of over 60% in size
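Quantitative HTS used a cell-based reporter: Huh7 cells stably bearing the NPC1 promoter upstream of luciferase were treated with compounds for 24 h, and promoter activation was read as luminescence.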
SMN2 splice enh: enhancers of SMN2 splice variant expression | 210,000 tested, 2.8% active | Potency, µM (top dose mostly 46.1 µM), inactives show at the top dose activity change, positive = activation, most hits filed as activators | AID 1458 | HEK293 SMN2-luciferase splicing reporter, luminescence, 30-36 h; further: % of control where 0% means no effect; nearly all actives have a fitted effect of over 55% in size
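HEK293 cells carry an SMN2 […]–luciferase reporter in which exon 7 inclusion puts luciferase in frame. Cells were plated 10-12 h before compound addition, then incubated 30-36 h at 37C. ONE-Glo luminescence was read; sodium butyrate at 4.5 mM final served as control.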
Luc counter: blocks Kinase-Glo luciferase, a counter-screen artifact. Q27757. Kinase-Glo luciferase, ATP luminescence, 8 min. Potency, µM (highest dose often 38.3 µM), for the others: at the highest dose activity change, negative = inhibition, actives largely listed as inhibitors. 200,000 tested, 0.28% active. AID 1379; further: on the % scale 0 is the no-effect control and ±100 the full control effect; nearly all actives have a fitted effect of over 60% in size
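Light output from Kinase-Glo luciferase with luciferin and 10 uM ATP in 50 mM imidazole pH 7.2, KCl, MgCl2, Tween 20, BSA; compound pin-delivered, 8-min ambient incubation, then luminescence read.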
Rab9 prom act: activates the Rab9 promoter; Potency, µM (series often up to 9.22 µM), without a hit: top-dose activation, negative = inhibition, actives largely listed as activators; Huh7 Rab9 promoter-luciferase reporter, luminescence, 24 h; 320,000 tested, 2.8% active; further: % of control where 0% means no effect; nearly all actives have a fitted effect of over 60% in size
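Luciferase signal after 10 min detection reagent at ambient indicates Rab9 promoter upregulation; stably transfected Huh7 cells were treated 24 h with compound in DMSO at 37 °C, 5% CO2.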
FLuc counter: counter-screen for miR-21 project: firefly luciferase inhibitors or activators. P08659. purified FLuc, Km substrates, luminescence inhibition. Potency, µM (titrated, usually from 57.5 µM), inactives show at the highest dose activity change, negative = inhibition, usual class: inhibitors. 360,000 tested, 6.9% active. AID 588342;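 further: plate controls were vehicle for no effect and reference inhibitor for full effect; nearly all actives have a fitted effect of over 55% in size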
Target sequence (P08659 whole entry, looked up): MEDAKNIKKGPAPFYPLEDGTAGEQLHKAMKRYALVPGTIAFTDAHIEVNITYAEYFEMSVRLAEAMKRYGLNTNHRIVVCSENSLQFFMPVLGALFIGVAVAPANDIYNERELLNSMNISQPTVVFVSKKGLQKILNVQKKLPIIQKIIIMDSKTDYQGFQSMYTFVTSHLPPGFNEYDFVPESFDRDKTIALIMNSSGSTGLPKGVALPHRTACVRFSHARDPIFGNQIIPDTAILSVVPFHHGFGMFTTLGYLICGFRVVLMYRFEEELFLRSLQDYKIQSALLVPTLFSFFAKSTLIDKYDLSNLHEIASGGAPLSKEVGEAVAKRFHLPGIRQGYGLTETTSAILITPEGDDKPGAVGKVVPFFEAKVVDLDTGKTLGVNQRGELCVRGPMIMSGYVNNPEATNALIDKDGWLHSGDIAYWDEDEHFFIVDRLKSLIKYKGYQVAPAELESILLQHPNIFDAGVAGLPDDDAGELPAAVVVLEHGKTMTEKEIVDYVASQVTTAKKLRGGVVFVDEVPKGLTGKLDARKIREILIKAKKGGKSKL
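Purified P. pyralis luciferase (10nM final) with 10uM D-luciferin and 10uM ATP (Km levels) in 50mM Tris acetate pH 7.5, 10mM Mg acetate, 0.01% Tween-20, 0.05% BSA; qHTS 6-point titration, ~60 µM downward; luminescence read.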
* hit, by the source's call; ? = inconclusive; · = no result shown; [ ] = remark or other dose. Shown are actives, neighbours in structure and some others; about 7.3% of the full set was active somewhere. The call rests on the fitted dose curve; in most records, active means well fitted curve in the direction sought with a large enough effect; inconclusive means small, poorly fitted or top-dose-only effect, or another doubt; inactive means no such curve, though single readings can be large; an effect the other way counts as inactive or inconclusive. Potency means the concentration at half of the fitted maximal effect.

SMILES	NPC1 promoter act	SMN2 splice enh	Luc counter	Rab9 prom act	FLuc counter
COC(=O)c1ccccc1NC(=O)c1ccc(COc2ccc3c(c2)CCC3)cc1	15%	-2%	1%	9%	?
Fc1c(F)c(F)c(N/N=C/c2c[nH]c3ccccc23)c(F)c1F	-11%	-23%	0%	0%	?
COc1ccc(C(=O)Nc2ccc(-c3nc4cc(C)ccc4o3)c(O)c2)cc1	·	1%	·	·	-3%
Cc1ccc(C(=O)OCC(=O)c2ccc(Cl)s2)s1	1%	·	-2%	21%	2.7µM*
COC(=O)c1ccc(COc2ccc(/C=N/Nc3nc(C)cc(=O)[nH]3)cc2)cc1	3%	·	·	15%	-18%
Cc1cc2nc(-c3ccccn3)c(-c3ccccn3)nc2cc1C	?	·	·	14%	4.8µM*
NC(=O)/C(=C/c1ccc2c(c1)OCO2)NC(=O)c1ccco1	0%	-7%	2%	-6%	5%
O=C(Nc1cccnc1)Nc1ccccn1	3%	-4%	-4%	3%	-15%
Cc1cccc(N2CCc3c2nc2ccc(Br)cc2c3N)c1	-1%	-9%	-2%	3%	8.5µM*
CCOC(=O)c1c(C)[nH]c(C)c1S(=O)(=O)N(C)CC(=O)Nc1cccc(C(F)(F)F)c1	·	·	·	·	2%
COCCN=C1Sc2nc3cc(C)c(C)cc3cc2CN1Cc1cccs1	0%	·	·	17%	-7%
COc1ccc(-c2ccc(OC)cc2)cc1	10%	·	·	7%	?
CN(C)c1ccc(/C=N/NC(=O)c2ccc3nc[nH]c3c2)cc1	3%	·	·	18%	13µM*
O=C(COC(=O)c1cc(-c2ccccc2)nc2ccccc12)Nc1ccc2c(c1)OCO2	-2%	10%	-2%	-2%	?
COC(=O)c1sccc1NC(=O)Nc1ccc(OC)c(OC)c1	-1%	·	·	-1%	?
C(=N\Nc1cc(N2CCCCC2)ncn1)/c1ccco1	?	·	·	?	4.8µM*
c1ccc(Cn2ccc(-c3cnc(-c4ccccc4)s3)n2)cc1	1.4µM*	·	-1%	1.1µM*	1.9µM*
Cc1ccccc1C(=O)Nc1cccc(-c2cn3ccccc3n2)c1	0%	-4%	0%	1%	6.7µM*
CCc1ccc2c(c1)NC(c1ccc(C)cc1)=NC(c1cccs1)=N2	·	11%	·	·	?
Cc1ccccc1NC(=O)c1cnc2sc(N3CCCC3)nn2c1=O	·	·	·	·	0%
COc1cccc(C(=O)Nc2nc(-c3ccncc3)cs2)c1	3%	-57%	3%	14%	-11%
Cc1cccc(NC(=O)CSc2nnc(NC(=O)c3ccco3)s2)c1	0%	22%	-2%	18%	13µM*
N#C/C(=C\c1ccc(O)c(O)c1)C(=O)N1CCc2ccccc21	-11%	·	·	-11%	?
CN(C)CCN(C(=O)c1ccc2c(c1)CCCC2)c1nc2c(F)cccc2s1	2%	·	·	6%	11µM*
C=CCOC(=O)[C@H](O)[C@@H](O)C(=O)OCC=C	·	10%	-1%	·	·
SMILES	NPC1 promoter act	SMN2 splice enh	Luc counter	Rab9 prom act	FLuc counter
O=C(N/N=C/c1ccoc1)c1cc(O)cc(O)c1	-4%	·	·	2%	?
c1cncc(-c2nnc(-c3cccs3)o2)c1	15%	1%	-2%	?	-14%
O=C(O)CC[C@]1(C(=O)O)CCC(=O)c2ccccc21	·	2%[9.22 µM]	-3%[7.66 µM]	·	·
Cc1cccc(C(=O)Nc2sc3c(c2C(=O)O)CCCC3)c1	23%	15%	·	28%	15µM*
COc1cccc(-c2cc(C(=O)N3C(C)CCCC3C)no2)c1 (stereo not drawn)	5µM*	14µM*	-5%	3.2µM*	11µM*
O=C1C=C(c2ccccc2)OC(=O)C1C(=O)c1ccccc1 (stereo not drawn)	2%	-8%	-2%	4%	24µM*
O=S(=O)(Nc1nc2ccccc2nc1Nc1ccc(N2CCOCC2)cc1)c1cc(Cl)ccc1Cl	-5%	-72%	3%	-8%	15µM*
CC(=O)c1c(C)nc(-c2cccc([N+](=O)[O-])c2)n1O	-6%	-12%	-4%	-3%	-4%
CCN1CCN(CCC(=O)Nc2ccc(C)cc2)CC1	7%	·	·	-2%	-1%
COc1ccc(OCc2cc(C(=O)N3CCN(C4CCCC4)CC3)no2)c(Cl)c1	3.2µM*	·	·	?	21µM*
COc1ccc(C(=O)N2CCCC(c3ccccc3)C2)cc1 (stereo not drawn)	1%	-9%	-3%	1%	-2%
Nc1nc2ccccc2n1C(=O)c1cccs1	?	11µM*	?	0.79µM*	2.7µM*
CCOc1ccccc1-c1nc(-c2ccc(C)nc2OC)no1	4.5µM*	?	-2%	3.2µM*	9.5µM*
CC(C)CNc1nc(N)[nH]c(=O)c1NC=O	·	-3%[9.22 µM]	-1%[7.66 µM]	·	·
COc1cccc(NC(=O)c2ccc3c(c2)CCCC3)c1	1.4µM*	·	·	1.4µM*	1.2µM*
Cc1[nH]c2ccccc2c1/C=N\NC(=O)CNc1ccc2c(c1)OCO2	1%	-8%	1%	-6%	11µM*
Cc1ccc2oc(C(=O)Nc3cc(C)on3)c(C)c2c1	3.2µM*	·	·	2.5µM*	0.76µM*
CCOC(=O)c1c(C)[nH]c(N=Nc2ccccc2Cl)c1C	?	·	·	?	12µM*
O=Cc1ccccc1Oc1ccccc1	-4%	-2%	2%	1%	-6%
CN1CCN(/C=C2\SC(=S)NC2=O)CC1	-2%	10%	1%	1%	-1%
CC(C)Oc1ccc(C(=O)Nc2ccc(C(F)(F)F)n(C)c2=O)cc1	2%	-2%	3%	10%	19µM*
Cc1ccc(-n2cnc3sc(C)c(C)c3c2=O)cc1	?	13µM*	2%	2.5µM*	?
CC1=C(C(=O)Nc2ccccc2)C(c2ccccc2Cl)n2ncc(C(=O)Nc3cccc(C)c3)c2N1 (stereo not drawn)	·	·	·	·	-4%
O=C(Nc1nnc(C2CCCO2)s1)c1ccc(Br)cc1 (stereo not drawn)	3.5µM*	27%	6%	?	?
S=C(NCc1ccccn1)Nc1ccccc1Cl	13%	?	0%	?	-6%
O=C(COc1ccc(Br)cc1Cl)Nc1ncn[nH]1	·	?	·	·	2.1µM*
COCCCNC(=O)C1CCN(c2nc3ccc(C)cc3[nH]2)CC1	·	·	·	·	1%
Nc1nc2nccc(-c3ccc(Cl)cc3)n2n1	?	9%	-5%	?	12µM*
CCOC(=O)c1cccc(NC(=O)CCc2c(C)nc3cc(-c4ccc(Cl)cc4)nn3c2C)c1	·	-21%	·	·	12µM*
O=C(CSc1nccn1Cc1ccco1)Nc1ccc(F)cc1	-3%	·	·	3%	-13%
